The nature of test [1]: Quantitative High-Throughput drug screen in 47 multiple myeloma cell lines against the NCATS MIPE library collection: U266_ATCC cell viability assay (AID 1919864). Note: nearly all actives have a fitted effect of over 35% in size. Put shortly: (§1)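 MIPE 4.0 approved/investigational drugs; 500 cells/well; 48 h 37 °C humidified 5% CO2; CTG luminescence readout; DMSO = 100%, media = 0% viability.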
A short description of test [2]: Quantitative High-Throughput drug screen in 47 multiple myeloma cell lines against the NCATS MIPE library collection: XG6_PLB cell viability assay (AID 1919865). Note: nearly all actives have a fitted effect of over 40% in size. Put shortly:
as §1

Test [3] is described as follows: Quantitative High-Throughput drug screen in 47 multiple myeloma cell lines against the NCATS MIPE library collection: XG1_PLB cell viability assay (AID 1919866). Note: nearly all actives have a fitted effect of over 35% in size. The method in brief: as §1
Test [4] can be described thus: Quantitative High-Throughput drug screen in 47 multiple myeloma cell lines against the NCATS MIPE library collection: VP6_DJ cell viability assay (AID 1919867). Note: nearly all actives have a fitted effect of over 40% in size. The method in brief:
as §1

The nature of test [5]: Quantitative High-Throughput drug screen in 47 multiple myeloma cell lines against the NCATS MIPE library collection: UTMC2_PLB cell viability assay (AID 1919868). Note: nearly all actives have a fitted effect of over 55% in size. The conditions noted are these: CellTiter-Glo ATP luminescence, 48 h; viability (% of DMSO control): at 45.8 µM (top of the series). The method in brief: as §1
(In general: In ATP-based viability assays light output follows the ATP content of the culture.)

Test [6] in a line: Quantitative High-Throughput drug screen in 47 multiple myeloma cell lines against the NCATS MIPE library collection: PE2_PLB cell viability assay (AID 1919869). Note: nearly all actives have a fitted effect of over 35% in size. The method in brief:
as §1

A short description of test [7]: Quantitative High-Throughput drug screen in 47 multiple myeloma cell lines against the NCATS MIPE library collection: OPM2_DSMZ cell viability assay (AID 1919872). Note: nearly all actives have a fitted effect of over 30% in size. The method in brief: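 CellTiter-Glo luminescence (ATP) after 48 h compound exposure, 37C/5% CO2; 500 cells/well; MIPE 4.0 approved/investigational drugs pinned in; DMSO = 100%, media only = 0% viability.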

The nature of test [8]: Quantitative High-Throughput drug screen in 47 multiple myeloma cell lines against the NCATS MIPE library collection: PCM6_Riken cell viability assay (AID 1919870). Note: nearly all actives have a fitted effect of over 30% in size. The method in brief:
as §1

Test [9] in a line: Quantitative High-Throughput drug screen in 47 multiple myeloma cell lines against the NCATS MIPE library collection: RPMI8226_ATCC cell viability assay (AID 1919871). Note: nearly all actives have a fitted effect of over 30% in size. Put shortly:
as §1

Inconclusive results are not listed. A number with no mark means an inactive call. Active and inactive are the calls of the source. Calls come from the whole dose curve; as a rule, active = well fitted cell-killing curve with a large enough effect; inconclusive = small, poorly fitted or top-dose-only effect, or effect the other way; inactive = no such curve, though single readings can be large or run the other way.
Potency is the fitted concentration of half-maximal effect.

Turning to `NC(=O)c1ccc(N(C(N)=O)c2c(F)cccc2F)nc1-c1ccc(F)cc1F`, the Potency entry in test [1] and in test [7] was “inactive” throughout. Further, the Potency in [2] was 1.48 µM (active); in test [3], 2.96 µM (active); in [4], 16.6 µM (active); in [5] it was 9.35 µM (active); in test [6] it was 16.6 µM (active).

On to `CN1CCc2c(n(Cc3ccc(C(=O)NO)cc3)c3ccccc23)C1`, for which the Potency is 26.4 µM (active) in test [1]; 14.8 µM (active) in test [2]; 13.2 µM (active) in [4]; 20.9 µM (active) in [6]; 20.9 µM (active) in [8].

For `CN(C)c1ccc(-c2nc3ncc(Cl)c(N4CCN(CC(=O)Nc5nccs5)CC4)c3[nH]2)cc1`, the Potency in test [1] was 2.96 µM (active); in test [2], 2.64 µM (active); in test [6] it was 1.32 µM (active); in [9] it was 4.18 µM (active). Moreover, in test [8], the Potency entry is “inactive”.

Take `CCCCC[C@H](O)C=C[C@H]1[C@H](O)CC(=O)[C@H]1CC=CCCCC(=O)O`: the Potency in test [1] was 18.7 µM (active); in [2] it was 20.9 µM (active); in [6], 23.5 µM (active). Besides, the Potency result in [5] and in test [7] was “inactive” each time.

Take `CN[C@@H](C)[C@H]1[C@H](O)C[C@@]2(C)[C@@H]3CC[C@H]4C(C)(C)[C@@H](NC)CC[C@@]45C[C@@]35CC[C@]12C`: the Potency result in test [1], in test [6] and in test [7] was “inactive” in each case. Besides, the Potency in test [2] was 23.5 µM (active).

For the compound `COc1ccc2c(c1)c(C1=C(c3c[nH]c4ccccc34)C(=O)NC1=O)cn2CCCN(C)C`, the Potency in test [1] was 26.4 µM (active); in test [4], 20.9 µM (active); in test [8] it was 23.5 µM (active).

For `NC(=O)c1noc([C@H](CCCC2CCCCC2)CC(=O)NO)n1`, the Potency in test [1] was 20.9 µM (active); in test [2] it was 23.5 µM (active); in [6] it was 18.7 µM (active); in test [9] it was 10.5 µM (active); in test [7], 20.9 µM (active).

`CC(C)C[C@H](NC(=O)c1cc2ccccc2s1)C(=O)N1CCN(C(=O)[C@H](CO)NS(=O)(=O)c2ccc(Cl)cc2Cl)CC1`: the Potency is 23.5 µM (active) in test [1], 18.7 µM (active) in test [4] and 23.5 µM (active) in [8].

Consider `O=C1NC(=O)C(=Cc2ccc(-c3ccc(F)cc3O)o2)S1`, for which the Potency entry in test [1] was “inactive”. The Potency is 2.35 µM (active) in test [2], 2.96 µM (active) in test [4], 7.43 µM (active) in test [6] and 9.35 µM (active) in [9].

Regarding `CC(C)[C@H](O)C(=O)N[C@@H](C)C(=O)N[C@@H]1C(=O)N(C)CCc2ccccc21`, the Potency result in [1], in test [6], in test [9] and in test [7] was “inactive” throughout. For the same compound, the Potency in test [2] is 26.4 µM (active).

`CCCCC(C)(C)[C@H](O)C=C[C@H]1[C@H](O)CC(=O)[C@H]1CC=CCCCC(=O)O`: the Potency is 13.2 µM (active) in [1], 23.5 µM (active) in [2] and 8.33 µM (active) in [9].

`COc1cc2nc(-c3cc(F)ccc3O)nc(N[C@@H]3CNC[C@@H]3C(C)(C)O)c2cc1OC`: the Potency is 20.9 µM (active) in test [1]; 0.935 µM (active) in test [2]; 5.26 µM (active) in test [4]; 7.43 µM (active) in test [6]; 2.96 µM (active) in [8]; 23.5 µM (active) in test [9]. Moreover, the Potency in [7] was 16.6 µM (active).

Consider `CCCCn1c(=O)n(Cc2ccccc2F)c(=O)c2[nH]c(Cc3ccc(NC(C)=O)cc3)nc21`, for which the Potency in [1] was 18.7 µM (active). In addition, the Potency result in [2], in [4], in test [6] and in [7] was “inactive” each time.

On to `O=C(Nc1cccc(Cl)c1)Nc1ncc(CCNc2ncnc3ccsc23)s1`, for which the Potency was 16.6 µM (active) in test [1]; 1.32 µM (active) in test [3]; 0.372 µM (active) in test [5]; 5.26 µM (active) in test [8]; 5.9 µM (active) in [9].

Consider `C=CC[N+]1([C@H]2C[C@H]3[C@@H]4CC[C@H]5C[C@H](O)[C@@H](N6CCOCC6)C[C@]5(C)[C@@H]4CC[C@]3(C)[C@H]2OC(C)=O)CCCC1`, for which the Potency entry in test [1], in test [2], in test [5], in test [6], in [8] and in [7] was “inactive” throughout.

As for `C=C1[C@H](n2cnc3c(=O)[nH]c(N)nc32)C[C@H](O)[C@H]1CO`, the Potency in [1] is 14.8 µM (active); in test [3], 1.18 µM (active); in test [4], 4.69 µM (active). The Potency result in test [6], in test [9] and in test [7] was “inactive” throughout.

Consider `Cc1ccc2c(c1)c1c(n2CCc2ccc(C)nc2)CCN(C)C1`, for which the Potency entry in test [1], in test [6] and in test [8] was “inactive” throughout. For the same compound, the Potency in [2] was 16.6 µM (active).

With `CCC(=O)OCC(=O)[C@@]1(OC(=O)CC)[C@@H](C)C[C@@H]2[C@H]3CCC4=CC(=O)C=C[C@]4(C)[C@@]3(F)[C@@H](O)C[C@@]21C`, in test [1], the Potency entry was “inactive”. The Potency in [2] is 11.8 µM (active); in [8], 7.43 µM (active); in test [9] it was 0.418 µM (active).

As for `COc1cc2nccc(Oc3ccc(NC(=O)Nc4ccc(F)cc4F)c(F)c3)c2cc1OC`, the Potency in test [1] was 11.8 µM (active). For the same compound, the Potency result in test [2], in [5] and in test [8] was “inactive” in each case.

For `COc1c(C)cnc(Cn2cnc3c(Cl)nc(N)nc32)c1C`, the Potency in test [1] is 0.166 µM (active); in [2] it was 0.264 µM (active); in test [4], 0.148 µM (active); in test [6], 0.235 µM (active); in [7] it was 0.187 µM (active).

Take `Cc1cc(C(C)Nc2ccccc2)c2nc(N3CCOCC3)cc(=O)n2c1` (stereo not given): the Potency entry in [1] and in test [7] was “inactive” in each case. Also, the figures for the Potency in [2] and in [4] were 1.05 µM (active) and 3.32 µM (active), respectively.

For the compound `CN[C@H]1[C@@H](O[C@@H]2[C@H](O[C@@H]3[C@@H](O)[C@@H](O)[C@@H](N=C(N)N)[C@@H](O)[C@@H]3N=C(N)N)O[C@H](C)[C@@]2(O)C=O)O[C@@H](CO)[C@@H](O)[C@H]1O`, the Potency result in test [1], in test [2], in test [8], in [9] and in test [7] was “inactive” each time.

Turning to `OC[C@H]1O[C@@H](OCCc2ccc(O)cc2)[C@H](O)[C@@H](O)[C@H]1O`, the figures for the Potency in test [1], in [2] and in [4] were 20.9 µM (active), 5.9 µM (active) and 0.662 µM (active), respectively. Also, the Potency entry in [6] and in test [7] was “inactive” throughout.

The values are drawn from PubChem BioAssay (NCATS).
